According to the supplement of paper PMC11732987, “Enantioselective OTUD7B fragment discovery through chemoproteomics screening and high-throughput optimisation” (Communications Chemistry, 2025):

Assays:
Assay in all cases: log2 ratio of Biotin-Ahx-Ub-VS probe labelling (fragment/DMSO); higher = less target engagement (more negative = stronger competition), active = hit call of the paper (q ≤ 0.05, log2 ratio ≤ -1)
Details in all cases: compound concentration: 200 uM; treatment time: 3 h
OTUD6B = target: T1, OTUD6B (UniProt Q8N6M0)
T1 sequence (whole entry): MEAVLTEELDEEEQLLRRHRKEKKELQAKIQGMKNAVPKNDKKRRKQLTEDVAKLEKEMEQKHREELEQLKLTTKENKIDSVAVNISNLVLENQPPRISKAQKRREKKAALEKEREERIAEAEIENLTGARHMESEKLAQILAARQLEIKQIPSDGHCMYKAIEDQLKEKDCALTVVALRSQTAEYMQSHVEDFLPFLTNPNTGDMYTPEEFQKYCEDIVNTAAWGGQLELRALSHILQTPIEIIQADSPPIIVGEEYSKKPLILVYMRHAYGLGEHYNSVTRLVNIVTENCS
Outline: (§1)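 Labelled DUBs were enriched with NeutrAvidin, digested with LysC and trypsin, and run by diaPASEF LC-MS/MS. The labelling used Biotin-Ahx-Ub-VS at 0.5 µM final for 1 h on HEK293T lysate (495 µg per sample) previously treated in triplicate with fragment at 200 µM or vehicle for 3 h. Values are average log2 fragment/vehicle ratios by unpaired t-test on global-median-normalised Spectronaut quantities of proteins with ≥2 unique peptides.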

OTUD7B = target: T2, OTUD7B (UniProt Q6GQQ9)
T2 sequence (whole entry): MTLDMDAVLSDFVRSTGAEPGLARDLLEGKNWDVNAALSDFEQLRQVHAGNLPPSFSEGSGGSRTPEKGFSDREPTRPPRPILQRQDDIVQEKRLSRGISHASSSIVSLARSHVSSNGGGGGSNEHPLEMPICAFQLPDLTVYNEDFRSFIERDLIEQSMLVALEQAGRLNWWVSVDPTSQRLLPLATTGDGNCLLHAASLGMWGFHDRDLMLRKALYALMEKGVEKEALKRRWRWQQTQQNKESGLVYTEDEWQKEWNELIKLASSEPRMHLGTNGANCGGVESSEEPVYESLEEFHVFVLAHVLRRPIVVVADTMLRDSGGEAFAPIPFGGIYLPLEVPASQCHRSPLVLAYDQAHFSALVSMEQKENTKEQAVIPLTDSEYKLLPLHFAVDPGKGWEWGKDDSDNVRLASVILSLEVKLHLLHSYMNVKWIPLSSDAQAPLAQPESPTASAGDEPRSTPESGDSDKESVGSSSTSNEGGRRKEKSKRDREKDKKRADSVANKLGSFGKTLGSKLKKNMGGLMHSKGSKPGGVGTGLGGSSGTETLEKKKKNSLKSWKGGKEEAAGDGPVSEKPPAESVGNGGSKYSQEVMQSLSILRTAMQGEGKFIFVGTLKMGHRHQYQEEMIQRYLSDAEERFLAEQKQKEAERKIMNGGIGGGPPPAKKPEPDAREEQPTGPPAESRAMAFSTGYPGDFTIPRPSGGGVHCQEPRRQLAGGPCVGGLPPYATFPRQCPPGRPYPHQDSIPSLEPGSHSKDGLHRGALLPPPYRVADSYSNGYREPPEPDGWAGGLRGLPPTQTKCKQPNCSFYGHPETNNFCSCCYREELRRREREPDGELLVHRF
Outline: as §1

PRPF8 = PRPF8 (UniProt Q6P2Q9)
Outline: as §1

PSMD7 = target: T3, PSMD7 (UniProt P51665)
T3 sequence (whole entry): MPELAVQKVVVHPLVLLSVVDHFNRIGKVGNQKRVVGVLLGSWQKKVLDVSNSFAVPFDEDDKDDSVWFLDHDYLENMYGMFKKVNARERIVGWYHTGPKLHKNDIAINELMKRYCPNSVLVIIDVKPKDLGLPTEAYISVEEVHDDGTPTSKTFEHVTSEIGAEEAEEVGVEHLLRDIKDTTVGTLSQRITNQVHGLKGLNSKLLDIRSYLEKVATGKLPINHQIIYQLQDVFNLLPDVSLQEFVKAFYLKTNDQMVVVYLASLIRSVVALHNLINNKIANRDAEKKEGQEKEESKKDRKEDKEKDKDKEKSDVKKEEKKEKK
Outline: as §1

UCHL1 = UCHL1 (UniProt P09936)
Outline: as §1

UCHL3 = target: T4, UCHL3 (UniProt P15374)
T4 sequence (whole entry): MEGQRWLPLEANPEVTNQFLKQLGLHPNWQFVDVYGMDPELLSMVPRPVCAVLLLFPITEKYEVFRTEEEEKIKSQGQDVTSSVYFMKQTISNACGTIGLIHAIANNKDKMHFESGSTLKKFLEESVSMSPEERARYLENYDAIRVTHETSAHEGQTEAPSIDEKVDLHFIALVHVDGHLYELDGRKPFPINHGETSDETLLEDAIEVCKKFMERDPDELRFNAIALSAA
Outline: as §1

UCHL5 = target: T5, UCHL5 (UniProt Q9Y5K5)
T5 sequence (whole entry): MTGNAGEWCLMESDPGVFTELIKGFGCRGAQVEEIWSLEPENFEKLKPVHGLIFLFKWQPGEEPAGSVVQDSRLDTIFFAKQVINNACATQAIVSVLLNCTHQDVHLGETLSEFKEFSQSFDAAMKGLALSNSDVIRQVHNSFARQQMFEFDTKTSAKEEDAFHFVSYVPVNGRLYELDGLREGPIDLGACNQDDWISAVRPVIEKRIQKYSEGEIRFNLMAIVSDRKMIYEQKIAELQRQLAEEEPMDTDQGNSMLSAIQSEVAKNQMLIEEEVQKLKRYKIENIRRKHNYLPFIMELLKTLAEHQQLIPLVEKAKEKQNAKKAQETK
Outline: as §1

USP10 = USP10 (UniProt Q14694)
Outline: as §1

USP15 = target: T6, USP15 (UniProt Q9Y4E8)
T6 sequence (whole entry): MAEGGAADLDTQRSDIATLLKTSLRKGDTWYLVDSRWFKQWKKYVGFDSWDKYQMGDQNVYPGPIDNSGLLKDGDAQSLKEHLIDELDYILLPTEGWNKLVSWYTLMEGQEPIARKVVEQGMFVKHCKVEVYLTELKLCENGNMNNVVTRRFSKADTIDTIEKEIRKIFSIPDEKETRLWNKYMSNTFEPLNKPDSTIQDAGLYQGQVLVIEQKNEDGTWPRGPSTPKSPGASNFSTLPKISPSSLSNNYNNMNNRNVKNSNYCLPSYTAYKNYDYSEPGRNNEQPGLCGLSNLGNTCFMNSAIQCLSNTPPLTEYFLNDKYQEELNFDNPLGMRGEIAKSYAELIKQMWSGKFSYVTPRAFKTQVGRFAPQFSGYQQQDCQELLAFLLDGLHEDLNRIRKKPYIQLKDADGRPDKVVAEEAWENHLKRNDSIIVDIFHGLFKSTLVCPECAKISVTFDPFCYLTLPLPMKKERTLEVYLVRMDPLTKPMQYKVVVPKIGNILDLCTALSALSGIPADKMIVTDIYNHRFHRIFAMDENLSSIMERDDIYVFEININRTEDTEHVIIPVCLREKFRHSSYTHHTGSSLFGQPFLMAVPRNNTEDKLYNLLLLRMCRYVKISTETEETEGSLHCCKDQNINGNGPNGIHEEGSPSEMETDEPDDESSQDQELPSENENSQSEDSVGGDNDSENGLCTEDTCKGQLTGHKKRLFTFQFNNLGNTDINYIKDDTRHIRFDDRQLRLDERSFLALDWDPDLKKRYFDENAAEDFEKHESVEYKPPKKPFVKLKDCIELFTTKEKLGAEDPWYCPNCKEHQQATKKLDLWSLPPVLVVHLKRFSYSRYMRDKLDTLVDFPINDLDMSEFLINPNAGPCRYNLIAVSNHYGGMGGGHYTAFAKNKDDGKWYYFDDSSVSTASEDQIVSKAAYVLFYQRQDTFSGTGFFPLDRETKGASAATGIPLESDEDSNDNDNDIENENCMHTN
Outline: as §1

Measured: log2 ratio of Biotin-Ahx-Ub-VS probe labelling

Chain of USP10 (Q14694 whole entry): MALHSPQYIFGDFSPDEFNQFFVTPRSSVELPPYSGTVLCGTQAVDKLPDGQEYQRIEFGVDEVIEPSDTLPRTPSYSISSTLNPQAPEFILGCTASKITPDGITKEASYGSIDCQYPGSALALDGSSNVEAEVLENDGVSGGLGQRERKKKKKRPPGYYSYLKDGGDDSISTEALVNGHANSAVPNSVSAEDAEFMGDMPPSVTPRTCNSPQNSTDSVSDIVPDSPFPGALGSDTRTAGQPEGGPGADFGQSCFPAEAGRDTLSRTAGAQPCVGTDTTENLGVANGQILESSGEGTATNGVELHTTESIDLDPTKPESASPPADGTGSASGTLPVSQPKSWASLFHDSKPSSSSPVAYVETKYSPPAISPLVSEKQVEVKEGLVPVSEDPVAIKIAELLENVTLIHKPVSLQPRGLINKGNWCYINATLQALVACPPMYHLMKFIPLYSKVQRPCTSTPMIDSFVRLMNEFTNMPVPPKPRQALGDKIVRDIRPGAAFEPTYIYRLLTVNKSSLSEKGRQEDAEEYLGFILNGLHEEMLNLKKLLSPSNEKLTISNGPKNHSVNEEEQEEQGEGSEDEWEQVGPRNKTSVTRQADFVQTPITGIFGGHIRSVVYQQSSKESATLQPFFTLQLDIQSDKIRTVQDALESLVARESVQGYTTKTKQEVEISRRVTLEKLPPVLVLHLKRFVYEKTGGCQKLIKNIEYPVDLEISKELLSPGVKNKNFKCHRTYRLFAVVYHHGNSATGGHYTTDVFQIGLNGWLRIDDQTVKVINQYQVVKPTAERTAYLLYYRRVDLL
Chain of UCHL1 (P09936 whole entry, looked up): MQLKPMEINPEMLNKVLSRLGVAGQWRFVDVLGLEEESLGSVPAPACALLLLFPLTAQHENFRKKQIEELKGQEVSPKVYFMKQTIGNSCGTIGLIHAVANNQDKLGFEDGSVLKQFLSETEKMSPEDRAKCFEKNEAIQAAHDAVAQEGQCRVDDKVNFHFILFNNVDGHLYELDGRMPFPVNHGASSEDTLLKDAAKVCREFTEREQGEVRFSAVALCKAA

O=C(CN1CCN(C(=O)CCl)CC1)Nc1cccc(F)c1
inactive: OTUD6B -0.321 | OTUD7B -0.452 | PRPF8 -0.19 | PSMD7 -0.137 | UCHL3 -0.122 | UCHL5 -0.336 | USP10 0.0386 | USP15 -0.225
active: UCHL1 -1.08
